Consider 60 compounds from PubChem BioAssay (Tox21).

Assay [1] is described as follows: cAMP Responsive Elements (CRE) small molecule antagonists, cell-based qHTS assay: qHTS cell viability counter screen (AID 2060913). Also: nearly all actives have a fitted effect of over 40% in size. An outline of the steps:
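Cytotoxicity counter screen multiplexed with the CRE-bla antagonist read: HEK293T cells in DMEM with dialyzed FBS and 25 mM HEPES were treated 3 hrs under 0.25 uM final NKH477, then viability measured by CellTiter-Glo luminescence.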

Assay [2] can be described thus: cAMP Responsive Elements (CRE) small molecule agonists, cell-based qHTS assay: qHTS cell viability counter screen (AID 2060914).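 Also: viability read after 3 h of compound exposure; nearly all actives have a fitted effect of over 50% in size.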 In outline:
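CRE-bla HEK 293T cells, plated 18 h at 37 °C, were exposed to compounds for 3 h at 37 °C/5% CO2. Viability was then measured in the same wells by CellTiter-Glo luminescence after 30 min at room temperature.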
For orientation: qHTS replaces the single test concentration by a dilution series.

Values joined by “and” are separate entries in the source; they are usually repeats but may differ in a detail not shown here. Equal values may be shown once. Inconclusive results are not listed. Values without a mark were called inactive. Active and inactive are the calls of the source. Calls follow the shape of the dose curve; as a rule, active = well fitted cell-killing curve with a large enough effect in the repeat runs; inconclusive = weak or mixed curves, or effect the other way; inactive = flat fitted curve, though single readings scatter.
Potency is read from the fitted curve at half-maximal effect.

For `O=NN(CCO)CCO`, the Potency entry in assay [1] and in assay [2] was “inactive” throughout.

With `CCC[CH2][Sn]([Cl])([Cl])[CH2]CCC`, the Potency in assay [1] is 17.4 µM (active) and 18 µM (active); in assay [2] it was 31 µM (active) and 30.6 µM (active).

Turning to `Cc1ncc2n1-c1ccc(Cl)cc1C(c1ccccc1F)=NC2`, the Potency result in assay [1] and in assay [2] was “inactive” throughout.

As to `CCN(CC)C(=O)SCc1ccc(Cl)cc1`, the Potency entry in assay [1] and in assay [2] was “inactive” each time.

With `Cc1cccc(N=Nc2ccc(N(C)C)cc2)c1`, the Potency result in assay [1] and in assay [2] was “inactive” each time.

Regarding `O=C(CCl)c1ccccc1`, the Potency result in assay [1] and in assay [2] was “inactive” in each case.

On to `N#Cc1ccc(Cl)cc1`, for which the Potency entry in assay [1] and in assay [2] was “inactive” in each case.

For the compound `CC(C)(C)OOC(C)(C)C`, the Potency entry in assay [1] and in assay [2] was “inactive” in each case.

Consider `CCCCN(CCCC)N=O`, for which the Potency result in assay [1] and in assay [2] was “inactive” throughout.

Take `Brc1cccc(-c2ccccc2)c1`: the Potency entry in assay [1] and in assay [2] was “inactive” in each case.

`Cc1cccc(OP(=O)(Oc2cccc(C)c2)Oc2cccc(C)c2)c1`: the Potency entry in assay [1] and in assay [2] was “inactive” in each case.

With `CCOP(=O)(SC(C)CC)N1CCSC1=O` (stereo not given), the Potency entry in assay [1] and in assay [2] was “inactive” each time.

Consider `CC#C[C@]1(O)CC[C@H]2[C@@H]3C[C@H](C)C4=CC(=O)CC[C@]4(C)[C@H]3CC[C@@]21C`, for which the Potency result in assay [1] and in assay [2] was “inactive” throughout.

Take `O=C(O)c1c(Cl)ccc2cc(Cl)cnc12`: the Potency result in assay [1] and in assay [2] was “inactive” throughout.

Turning to `CC(O)CCl` (stereo not given), the Potency entry in assay [1] and in assay [2] was “inactive” throughout.

With `CCCOC(=O)c1cncn1C(C)c1ccccc1` (stereo not given), the Potency result in assay [1] and in assay [2] was “inactive” in each case.

Consider `CC[C@]1(O)CC[C@H]2[C@@H]3CCC4=CCCC[C@@H]4[C@H]3CC[C@@]21C`, for which the Potency entry in assay [1] and in assay [2] was “inactive” throughout.

For the compound `CCC(Br)(CC)C(=O)NC(N)=O`, the Potency entry in assay [1] and in assay [2] was “inactive” in each case.

Turning to `CCc1cnc(C2=NC(C)(C(C)C)C(=O)N2)c(C(=O)O)c1` (stereo not given), the Potency entry in assay [1] and in assay [2] was “inactive” each time.

As to `O=[N+]([O-])C(Br)(CO)CO`, the Potency result in assay [1] and in assay [2] was “inactive” throughout.

Regarding `CCCCc1ccccc1`, the Potency result in assay [1] and in assay [2] was “inactive” each time.

Consider `CCCCNC(=O)n1c(NC(=O)OC)nc2ccccc21`, for which the Potency entry in assay [1] and in assay [2] was “inactive” throughout.

As for `Nc1ccc(-c2ccc(N)c(Cl)c2)cc1Cl`, the Potency entry in assay [1] and in assay [2] was “inactive” in each case.

As for `COC1=CC(=O)O[C@@H](/C=C/c2ccccc2)C1`, the Potency entry in assay [1] and in assay [2] was “inactive” throughout.

On to `CC(C)(C)c1ccccc1O`, for which the Potency entry in assay [1] and in assay [2] was “inactive” each time.

Consider `O=P(O)(O)CCCl`, for which the Potency entry in assay [1] and in assay [2] was “inactive” throughout.

Regarding `CCN[C@@H](C)Cc1ccccc1`, the Potency entry in assay [1] and in assay [2] was “inactive” throughout.

On to `CCC(=O)c1ccc(Cl)cc1`, for which the Potency result in assay [1] and in assay [2] was “inactive” in each case.

On to `C(CCOCC1CO1)COCC1CO1` (stereo not given), for which the Potency entry in assay [1] and in assay [2] was “inactive” in each case.

Take `O=S(=O)(C(Cl)(Cl)Cl)C(Cl)(Cl)Cl`: the Potency entry in assay [1] and in assay [2] was “inactive” throughout.

On to `Oc1ccc([C@H]2CNCc3c2ccc(O)c3O)cc1O`, for which the Potency entry in assay [1] and in assay [2] was “inactive” each time.

For `COC(=O)c1ccccc1S(=O)(=O)NC(=O)N(C)c1nc(C)nc(OC)n1`, the Potency result in assay [1] and in assay [2] was “inactive” in each case.

`c1ccc(Nc2ccc(Nc3ccccc3)cc2)cc1`: the Potency entry in assay [1] and in assay [2] was “inactive” throughout.

As for `c1cc2c3c(cccc3c1)CC2`, the Potency result in assay [1] and in assay [2] was “inactive” each time.

In the case of `OC(Cc1ccccc1Cl)(Cn1cncn1)C1(Cl)CC1` (stereo not given), the Potency result in assay [1] and in assay [2] was “inactive” in each case.

As to `CC(=O)[O-].CC(=O)[O-].O.O.[Zn+2]`, the Potency entry in assay [1] and in assay [2] was “inactive” each time.

Regarding `Cc1cc(=O)[nH]o1`, the Potency result in assay [1] and in assay [2] was “inactive” each time.

In the case of `Cc1cccc(N)c1C`, the Potency entry in assay [1] and in assay [2] was “inactive” each time.

Take `CNP(=O)(OC)Oc1ccc(C(C)(C)C)cc1Cl` (stereo not given): the Potency entry in assay [1] and in assay [2] was “inactive” each time.

Take `CCCCCCC[CH2][Sn]([Cl])([Cl])[CH2]CCCCCCC`: the Potency result in assay [1] and in assay [2] was “inactive” in each case.

For the compound `O=C(O)c1ccc2[nH]cc(CCCCN3CC=C(c4ccccc4)CC3)c2c1`, the Potency result in assay [1] and in assay [2] was “inactive” throughout.

Consider `CCC(OC(C)=O)C(CC(C)NC)(c1ccccc1)c1ccccc1` (stereo not given), for which the Potency result in assay [1] and in assay [2] was “inactive” each time.

`CCn1cc[n+](C)c1`: the Potency result in assay [1] and in assay [2] was “inactive” each time.

Turning to `Cc1c(F)c(F)c(COC(=O)C2C(/C=C(\Cl)C(F)(F)F)C2(C)C)c(F)c1F` (stereo not given), the Potency result in assay [1] and in assay [2] was “inactive” in each case.

Turning to `CCCCOP(=O)(CCCC)OCCCC`, the Potency result in assay [1] and in assay [2] was “inactive” each time.

Turning to `NC(=O)CCl`, the Potency result in assay [1] and in assay [2] was “inactive” throughout.

For the compound `CCC(C)Nc1c([N+](=O)[O-])cc(C(C)(C)C)cc1[N+](=O)[O-]` (stereo not given), the Potency entry in assay [1] and in assay [2] was “inactive” each time.

With `Cc1ccc2cc3c(ccc4ccccc43)c3c2c1CC3`, the Potency entry in assay [1] and in assay [2] was “inactive” in each case.

Consider `NCCOS(=O)(=O)O`, for which the Potency entry in assay [1] and in assay [2] was “inactive” each time.

Regarding `Nc1cnn(-c2ccccc2)c(=O)c1Cl`, the Potency result in assay [1] and in assay [2] was “inactive” in each case.

For `CC(O)(CS(=O)(=O)c1ccc(F)cc1)C(=O)Nc1ccc(C#N)c(C(F)(F)F)c1` (stereo not given), the Potency result in assay [1] and in assay [2] was “inactive” throughout.

In the case of `CC(C)(C)NCC(O)c1cc(Cl)c(N)c(Cl)c1` (stereo not given), the Potency entry in assay [1] and in assay [2] was “inactive” each time.

As for `Oc1ccc(I)cc1`, the Potency entry in assay [1] and in assay [2] was “inactive” throughout.

Take `CCOP(OCC)OCC`: the Potency result in assay [1] and in assay [2] was “inactive” in each case.

Turning to `CC1(C)C(C=C(Cl)Cl)C1C(=O)OC(C#N)c1ccc(F)c(Oc2ccccc2)c1` (stereo not given), the Potency result in assay [1] and in assay [2] was “inactive” throughout.

On to `COC(=O)c1ccc(CBr)cc1`, for which the Potency entry in assay [1] and in assay [2] was “inactive” throughout.

`ClC1=C(Cl)[C@]2(Cl)[C@@H]3[C@@H](Cl)[C@@H](Cl)C[C@@H]3[C@@]1(Cl)C2(Cl)Cl`: the Potency result in assay [1] and in assay [2] was “inactive” each time.

As for `CCCCS(=O)(=O)Cl`, the Potency result in assay [1] and in assay [2] was “inactive” each time.

As for `CCOC(=O)C1(c2ccccc2)CCN(CCc2ccc(N)cc2)CC1`, the Potency result in assay [1] and in assay [2] was “inactive” each time.

For `CCOC(=O)CCN(SN(C)C(=O)Oc1cccc2c1OC(C)(C)C2)C(C)C`, the Potency result in assay [1] and in assay [2] was “inactive” throughout.
